Structures are written as SMILES. Unmarked numbers belong to inactive results. Results filed as inconclusive are left out. The source made the active and inactive calls. Unless noted, calls follow the shape of the dose curve; as a rule, active = well fitted curve in the direction sought with a large enough effect in the repeat runs; inconclusive = weak or mixed curves; inactive = no such curve, though single readings can be large; an effect the other way counts as inactive or inconclusive.

Results on six compounds are retold here after PubChem BioAssay (Tox21).

Assay [1] in a line: qHTS assay to identify small molecule antagonists of the estrogen receptor beta (ER-beta) signaling pathway - cell viability counter screen (AID 1259382). Also: nearly all actives have a fitted effect of over 55% in size. Also: potency is read from the fitted curve at half-maximal effect. In short, it runs like this:
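CellTiter-Glo ATP luminescence measured after the LiveBLAzer read in the same wells; ER-beta-UAS-bla HEK293T cells, 16 hr compound treatment with 1nM 17-beta-estradiol agonist at 37C, 5% CO2.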
For orientation: qHTS replaces the single test concentration by a dilution series.

Assay [2] can be described thus: qHTS assay to identify small molecule agonists or antagonists of the thyroid stimulating hormone receptor (TSHR) signaling pathway - wild type cell line counter screen (AID 1259384; calls by dose curve). In short, it runs like this: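 Wild-type Hek293 cells, 800/well, 18 h at 37C, then compound with Ro20-1724 for 30 min RT. cAMP by HTRF (cAMP-d2/anti-cAMP cryptate), 1 h RT, fluorescence read. 15 concentrations, triplicates.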

The nature of assay [3]: qHTS assay to identify small molecule agonists of the estrogen receptor alpha (ER-alpha) signaling pathway in the presence of an antagonist - cell viability counter screen (AID 1259386).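 Also: series mostly up to about 92 µM; cells exposed to compounds for 22 h at 37 °C before the viability read; nearly all actives have a fitted effect of over 30% in size.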 In short, it runs like this:
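Using estrogen-depleted VM7Luc4E2 cells, the 15-concentration compound series was applied together with 10.0nM ICI-182,780 and incubated 22hr at 37C/5% CO2. Cell viability was then scored by CellTiter-Fluor.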

The target of assay [4] is Progesterone receptor (Homo sapiens) (UniProt P06401). Briefly: qHTS assay to identify small molecule agonists of the progesterone receptor (PR) signaling pathway (AID 1346784; calls by dose curve; also: nearly all actives have a fitted effect of over 30% in size). In short, it runs like this: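 Agonist qHTS: compounds pinned onto 3,000 PR-UAS-bla HEK 293T cells per well in charcoal-stripped serum medium, 16hr at 37C, then beta-lactamase activity measured by LiveBLAzer FRET fluorescence after 2 hours at room temperature.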
Chain of Progesterone receptor (Homo sapiens) (P06401 whole entry, looked up): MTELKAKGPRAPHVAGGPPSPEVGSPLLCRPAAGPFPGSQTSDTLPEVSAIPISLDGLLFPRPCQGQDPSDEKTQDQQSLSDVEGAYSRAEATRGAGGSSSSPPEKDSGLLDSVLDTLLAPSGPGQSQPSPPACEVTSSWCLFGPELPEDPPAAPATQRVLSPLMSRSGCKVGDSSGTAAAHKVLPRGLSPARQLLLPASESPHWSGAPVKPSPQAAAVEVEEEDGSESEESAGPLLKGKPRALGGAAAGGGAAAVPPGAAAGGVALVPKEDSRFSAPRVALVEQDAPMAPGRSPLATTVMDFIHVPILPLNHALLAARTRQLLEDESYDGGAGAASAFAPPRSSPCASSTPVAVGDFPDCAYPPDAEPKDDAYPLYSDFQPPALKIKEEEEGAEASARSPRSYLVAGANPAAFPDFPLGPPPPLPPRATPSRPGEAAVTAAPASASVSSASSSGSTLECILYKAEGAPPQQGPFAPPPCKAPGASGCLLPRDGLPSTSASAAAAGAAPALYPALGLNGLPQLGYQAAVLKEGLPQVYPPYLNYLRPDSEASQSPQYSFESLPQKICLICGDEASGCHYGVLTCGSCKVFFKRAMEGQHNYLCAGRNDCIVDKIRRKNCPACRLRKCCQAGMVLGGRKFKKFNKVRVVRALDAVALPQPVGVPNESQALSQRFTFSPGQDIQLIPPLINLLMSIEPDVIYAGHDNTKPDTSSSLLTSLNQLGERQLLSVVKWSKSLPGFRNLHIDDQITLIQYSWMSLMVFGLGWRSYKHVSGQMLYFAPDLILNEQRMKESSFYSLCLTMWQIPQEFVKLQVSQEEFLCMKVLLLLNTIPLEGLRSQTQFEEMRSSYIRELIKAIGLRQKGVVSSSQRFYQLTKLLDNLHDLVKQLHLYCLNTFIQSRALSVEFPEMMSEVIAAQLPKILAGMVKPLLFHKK

The target is the same in assay [5]. Description: qHTS assay to identify small molecule antagonists of the progesterone receptor (PR) signaling pathway (AID 1346795; active = well fitted inhibition curve with a large enough effect in the signal ratio in the repeat runs, not every such curve was filed as active; the % refers to the signal ratio). The method in brief: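 Antagonist mode with agonist R5020 at 1 nM final and 16 hr incubation at 37C. Reporter was beta-lactamase driven by UAS in HEK293T (PR-UAS-bla), 2% charcoal-stripped serum; signal from LiveBLAzer FRET substrate, 2 hr at room temperature.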

The nature of assay [6]: qHTS assay to identify small molecule antagonists of the progesterone receptor (PR) signaling pathway - cell viability counter screen (AID 1346798). Also: nearly all actives have a fitted effect of over 50% in size. Also: potency is read from the fitted curve at half-maximal effect. In short, it runs like this: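 Cytotoxicity read as CellTiter-Glo luminescence (30 min, room temperature) in the same wells as the beta-lactamase readout. HEK293T PR-UAS-bla cells in charcoal-stripped 2% FBS received compound and R5020, then 16 h at 37C, 5% CO2.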

A short description of assay [7]: qHTS assay to identify small molecule agonists of the progesterone receptor (PR) signaling pathway - cell viability counter screen (AID 1346799; calls by dose curve; also: nearly all actives have a fitted effect of over 45% in size; also: potency is read from the fitted curve at half-maximal effect). The method in brief:
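Cytotoxicity measured by CellTiter-Glo luminescence (30 min, RT) in the same wells as the PR beta-lactamase agonist read. Those HEK293T cells had 16 h compound treatment at 37 C in 2% charcoal-stripped FBS medium.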

The nature of assay [8]: qHTS assay to identify small molecule antagonists of the TGF-beta/Smad signaling pathway - cell viability counter screen (AID 1346824). Also: nearly all actives have a fitted effect of over 50% in size. In short, it runs like this:
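SBE-bla HEK 293T cells, incubated overnight, then compound plus 0.25 ng/mL TGF-beta1 (stock added) for 5 hr at 37 C. Viability was read in the same wells by CellTiter-Glo luminescence after 30 min at room temperature.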

Assay [9] in a line: qHTS assay to identify small molecule agonists of the TGF-beta/Smad signaling pathway - cell viability counter screen (AID 1346829). Also: top concentration of the series differs between compounds; nearly all actives have a fitted effect of over 45% in size. The method in brief:
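Luminescence from CellTiter-Glo, read after a 30 min room-temperature incubation, gives cell viability of SBE-bla HEK 293T cells treated 5 hr with compounds at 37 C.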

A short description of assay [10]: qHTS assay to identify small molecule agonists of the TGF-beta/Smad signaling pathway (AID 1346859; active = well fitted activation curve with a large enough effect in the signal ratio in the repeat runs, not every such curve was filed as active; the % refers to the signal ratio; also: series mostly up to about 77 µM). In short, it runs like this: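 Fluorescence (ex 405 nm; em 460 and 530 nm) was read 2 h after LiveBLAzer FRET substrate at RT. The preceding compound treatment of overnight-plated SBE-bla HEK293T cells lasted 5 h at 37 C.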
Assay [11] concerns the target Thyrotropin-releasing hormone receptor (Homo sapiens) (UniProt P34981). Briefly: qHTS assay to identify small molecule antagonists of the thyrotropin-releasing hormone receptor (TRHR) signaling pathway (AID 1346877; active = well fitted inhibition curve with a large enough effect in the repeat runs, not every such curve was filed as active; also: series mostly up to about 51 µM). The method in brief: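 Calcium signal in dye-loaded TRHR/HEK293 cells; compounds added 5 min before TRH (1 nM final); fluorescence monitored 3 min at 1 s steps.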

Assay [12] has the same target. Briefly: qHTS assay to identify small molecule agonists of the thyrotropin-releasing hormone receptor (TRHR) signaling pathway (AID 1346891; calls by dose curve; also: series mostly up to about 58 µM). In short, it runs like this: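 Agonist-mode intracellular calcium readout: kinetic fluorescence over 3 min at 1 s intervals after compound addition to TRHR-HEK293 cells (18 h seeded, 2 h dye-loaded at 37 C). Fifteen concentrations, triplicates.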

The nature of assay [13]: Human pregnane X receptor (PXR) small molecule agonists, qHTS cell viability counter screen (AID 1346977). Also: nearly all actives have a fitted effect of over 50% in size. Also: potency is read from the fitted curve at half-maximal effect. The method in brief:
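Same-well viability read: CellTiter-Fluor added after 23 hr compound exposure, fluorescence measured 1 hr later. Cells were PXR-Luc HepG2 seeded at 2,000/well in 5% charcoal-stripped FBS medium, rested 5 hr before dosing at 37 C.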

The nature of assay [14]: Caspase-3/7 induction in HepG2 cells by small molecules, qHTS assay (AID 1346978). Also: nearly all actives have a fitted effect of over 15% in size. Also: potency is read from the fitted curve at half-maximal effect. The method in brief:
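Wild-type HepG2 cells, 2,000/well, settled 5 hr at 37 C and 5% CO2, then compound-treated for 17 hr; caspase-3/7 activity read by luminescent Caspase-Glo 3/7 after 30 min at room temperature.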

Assay [15] can be described thus: Caspase-3/7 induction in CHO-K1 cells by small molecules, qHTS cell viability counter screen (AID 1346979). Also: nearly all actives have a fitted effect of over 35% in size. Also: potency is read from the fitted curve at half-maximal effect. In short, it runs like this:
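Cytotoxicity counter screen: CellTiter-Fluor added to compound-treated wild-type CHO-K1 cells at 16 h (37C, 5% CO2), fluorescence measured 1 h later; same wells as caspase-3/7 measurement.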

The nature of assay [16]: Caspase-3/7 induction in CHO-K1 cells by small molecules, qHTS assay (AID 1346980). Also: nearly all actives have a fitted effect of over 15% in size. Also: potency is read from the fitted curve at half-maximal effect. In short, it runs like this:
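Wild-type CHO-K1 cells exposed to compounds for 17hr at 37 C, 5% CO2. Caspase-3/7 activity then measured by Caspase-Glo 3/7 luminescence after 30min at room temperature.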

Assay [17] is described as follows: Caspase-3/7 induction in HepG2 cells by small molecules, qHTS cell viability counter screen (AID 1346981). Also: nearly all actives have a fitted effect of over 30% in size. Also: potency is read from the fitted curve at half-maximal effect. In short, it runs like this:
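After a 5-hr attachment period at 37 C and 5% CO2, wild-type HepG2 cells received compounds in DMSO. Sixteen hours later CellTiter-Fluor was dispensed and the fluorescent signal quantified after a further hour.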

Assay [18] concerns the target Nuclear receptor subfamily 1 group I member 2 (Homo sapiens) (UniProt O75469). Description: Human pregnane X receptor (PXR) small molecule agonists, qHTS assay (AID 1346982). Also: nearly all actives have a fitted effect of over 35% in size. The method in brief: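 Tox21 qHTS; PXR-Luc HepG2; compounds pinned from DMSO; 24 hr, 37 C; ONE-Glo luciferase detection, 30 min room temperature.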
The target in assay [19] is Thyrotropin receptor (Homo sapiens) (UniProt P16473). Briefly: qHTS assay to identify small molecule antagonists of the thyroid stimulating hormone receptor (TSHR) signaling pathway (AID 1259385; calls by dose curve; also: nearly all actives have a fitted effect of over 20% in size; also: potency is read from the fitted curve at half-maximal effect). The method in brief: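 TSHR-HEK293 cells (800/well) plated 18 h, then compounds with Ro20-1724 and TSH at 1.5 ng/mL final, 30 min at room temperature. cAMP quantified by HTRF (cAMP-d2/anti-cAMP-cryptate, 1 h); 15 concentrations in triplicate.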
Chain of Thyrotropin receptor (Homo sapiens) (P16473 whole entry, looked up): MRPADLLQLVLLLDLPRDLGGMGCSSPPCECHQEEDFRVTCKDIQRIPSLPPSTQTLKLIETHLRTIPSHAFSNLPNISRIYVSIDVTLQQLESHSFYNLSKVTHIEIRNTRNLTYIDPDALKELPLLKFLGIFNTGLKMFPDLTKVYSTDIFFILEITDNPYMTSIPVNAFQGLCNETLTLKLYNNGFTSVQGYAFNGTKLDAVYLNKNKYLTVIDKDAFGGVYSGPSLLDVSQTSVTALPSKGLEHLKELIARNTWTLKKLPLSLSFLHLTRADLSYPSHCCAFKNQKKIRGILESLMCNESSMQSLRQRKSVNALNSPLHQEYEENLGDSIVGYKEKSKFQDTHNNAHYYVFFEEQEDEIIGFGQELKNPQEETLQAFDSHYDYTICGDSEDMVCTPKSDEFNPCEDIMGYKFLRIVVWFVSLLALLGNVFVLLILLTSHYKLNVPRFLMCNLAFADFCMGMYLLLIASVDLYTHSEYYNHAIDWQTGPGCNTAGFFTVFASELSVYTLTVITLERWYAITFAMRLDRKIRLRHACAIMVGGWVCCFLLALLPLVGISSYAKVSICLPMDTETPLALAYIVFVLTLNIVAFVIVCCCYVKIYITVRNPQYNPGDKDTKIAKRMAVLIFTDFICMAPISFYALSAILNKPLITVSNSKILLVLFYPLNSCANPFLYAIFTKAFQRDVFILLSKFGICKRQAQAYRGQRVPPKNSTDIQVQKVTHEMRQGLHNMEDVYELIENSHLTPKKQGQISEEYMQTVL

For assay [20], the target named is Estrogen receptor (Homo sapiens) (UniProt P03372). Briefly: qHTS assay to identify small molecule agonists of the estrogen receptor alpha (ER-alpha) signaling pathway in the presence of an antagonist (AID 1259383; calls by dose curve; also: top concentration of the series differs between compounds; nearly all actives have a fitted effect of over 15% in size). In short, it runs like this:
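Luminescent ERE-luciferase reporter, VM7Luc4E2 cells (endogenous ER-alpha); 10.0nM ICI-182,780 final; 15-point compound titration; 22hr at 37C; ONE-Glo, 30min RT.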

Chain of Thyrotropin-releasing hormone receptor (Homo sapiens) (P34981 whole entry, looked up): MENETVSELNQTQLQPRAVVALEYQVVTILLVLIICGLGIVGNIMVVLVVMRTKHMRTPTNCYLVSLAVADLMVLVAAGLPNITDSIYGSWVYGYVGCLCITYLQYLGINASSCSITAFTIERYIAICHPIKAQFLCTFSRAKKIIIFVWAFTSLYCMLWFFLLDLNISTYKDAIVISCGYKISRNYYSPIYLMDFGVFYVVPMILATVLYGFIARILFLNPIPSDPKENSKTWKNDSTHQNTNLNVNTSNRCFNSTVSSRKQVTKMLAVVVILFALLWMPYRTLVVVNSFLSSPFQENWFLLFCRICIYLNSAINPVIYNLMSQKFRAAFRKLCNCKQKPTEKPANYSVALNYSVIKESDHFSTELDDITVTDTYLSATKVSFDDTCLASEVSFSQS
Chain of Nuclear receptor subfamily 1 group I member 2 (Homo sapiens) (O75469 whole entry, looked up): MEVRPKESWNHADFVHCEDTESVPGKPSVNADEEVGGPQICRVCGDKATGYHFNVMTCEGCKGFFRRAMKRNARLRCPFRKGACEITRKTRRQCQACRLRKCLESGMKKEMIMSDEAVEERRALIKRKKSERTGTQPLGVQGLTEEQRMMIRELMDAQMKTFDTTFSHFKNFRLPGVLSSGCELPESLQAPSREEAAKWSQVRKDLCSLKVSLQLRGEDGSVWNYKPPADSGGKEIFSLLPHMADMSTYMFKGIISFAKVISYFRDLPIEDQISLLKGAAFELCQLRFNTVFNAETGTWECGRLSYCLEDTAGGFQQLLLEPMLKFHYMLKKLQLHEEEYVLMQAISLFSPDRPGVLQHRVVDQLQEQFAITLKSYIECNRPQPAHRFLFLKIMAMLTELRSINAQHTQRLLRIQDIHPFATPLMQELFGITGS
Chain of Estrogen receptor (Homo sapiens) (P03372 whole entry, looked up): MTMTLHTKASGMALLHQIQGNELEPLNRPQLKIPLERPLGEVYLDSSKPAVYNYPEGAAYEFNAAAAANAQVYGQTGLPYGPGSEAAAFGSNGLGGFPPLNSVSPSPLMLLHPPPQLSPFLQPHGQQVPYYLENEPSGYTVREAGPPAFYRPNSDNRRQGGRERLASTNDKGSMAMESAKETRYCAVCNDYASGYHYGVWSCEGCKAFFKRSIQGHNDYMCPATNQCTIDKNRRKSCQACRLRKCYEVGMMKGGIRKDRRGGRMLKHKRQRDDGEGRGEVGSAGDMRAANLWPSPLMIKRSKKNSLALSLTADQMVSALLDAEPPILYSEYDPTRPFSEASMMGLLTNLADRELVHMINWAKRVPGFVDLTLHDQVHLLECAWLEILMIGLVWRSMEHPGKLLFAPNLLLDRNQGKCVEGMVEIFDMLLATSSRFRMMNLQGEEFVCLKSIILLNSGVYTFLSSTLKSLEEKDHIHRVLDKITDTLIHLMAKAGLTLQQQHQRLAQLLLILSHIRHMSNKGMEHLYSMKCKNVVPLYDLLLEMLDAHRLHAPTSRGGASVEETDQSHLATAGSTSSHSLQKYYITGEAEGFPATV

As to `COc1c(Br)cc(Br)c(C)c1Br`, the Potency result in [1], in assay [2], in assay [3], in assay [5], in assay [6] and in assay [7] was “inactive” throughout. Moreover, the Potency result in assay [8], in assay [9], in assay [11], in [12], in assay [13] and in assay [14] was “inactive” in each case. For the same compound, the Potency result in [15], in [16], in [17] and in [18] was “inactive” each time. Moreover, the outcome in assay [4] and in assay [10] was inactive.
As for `Nc1ccc2c(S(=O)(=O)O)cccc2c1S(=O)(=O)O`, the Potency entry in assay [1], in assay [2], in [19], in assay [3], in assay [5] and in assay [6] was “inactive” throughout. Further, the Potency result in [7], in assay [8], in assay [9], in assay [11], in [12] and in assay [13] was “inactive” in each case. Further, the Potency entry in assay [14], in assay [16], in assay [17] and in assay [18] was “inactive” in each case. Besides, the compound was classed as inactive in assay [4] and in [10].
Take `CN(C)CCOc1ccc(/C(=C(/CCCl)c2ccccc2)c2ccccc2)cc1`: the Potency in assay [1] is 45.5 µM (active); in assay [19], 40.5 µM (active); in assay [6], 51 µM (active); in [7], 57.2 µM (active); in assay [13], 22.8 µM (active); in assay [14], 57.2 µM (active). The Potency was 51 µM (active) in assay [15], 51 µM (active) in [16] and 57.2 µM (active) in [17]. Moreover, the Potency result in [2], in assay [8], in assay [11] and in assay [12] was “inactive” in each case. Also, the call in assay [10] was inactive.
In the case of `CC1CCC(C(C)(C)O)CC1` (stereo not given), the Potency result in assay [1], in assay [3], in [6], in [7], in assay [8] and in [9] was “inactive” each time. Further, the Potency result in assay [11], in assay [12], in assay [13], in assay [14], in assay [15] and in assay [16] was “inactive” in each case. Moreover, the Potency result in assay [18] is “inactive”. The compound was called inactive in assay [4] and in assay [10].
As for `C=C(C)C1CCC(C)CC1O` (stereo not given), the Potency result in assay [1], in assay [2], in assay [19], in assay [3], in assay [6] and in assay [7] was “inactive” each time. Moreover, the Potency entry in assay [8], in [9], in assay [13], in [14], in [15] and in assay [16] was “inactive” throughout. In addition, the Potency result in [17] and in [18] was “inactive” throughout. For the same compound, the compound was classed as inactive in assay [4] and in [10].
On to `CCCCCCCCCCCC(=O)Cl`, for which the Potency entry in assay [20], in [2], in assay [19], in assay [3], in assay [5] and in assay [6] was “inactive” in each case. Moreover, the Potency result in assay [7], in [8], in assay [9], in assay [11], in assay [12] and in [13] was “inactive” each time. Moreover, the Potency result in [14], in [15], in assay [16], in assay [17] and in assay [18] was “inactive” each time. The compound was classed as inactive in assay [4] and in [10].
